Laboratory results taken from PubChem BioAssay AID1814 (Broad Institute, 2009).
The campaign covered roughly 300,000 compounds. About 22,000 (7.3%) were called active. Roughly 2% stayed inconclusive and do not appear here. This is one part of a sample in which actives are shown more often than they occur. No stated cut-off is given here; in the data, active means activity score below about -60%; inconclusive means mostly about -28% to -61%; inactive means positive scores.

assay: Activators via SNCA 5'UTR binding, MLPCN (AID 1814); settings: alpha-synuclein 5'UTR reporter, activators screen; stronger effect = lower value; tested at 7.5 µM

SMILES | activity score
CCOc1ccc(/C=N/NC(N)=S)cc1 | -63.3% (active)
O=C(Nc1ccc(N2CCOCC2)cc1)c1ccc(-c2ccccc2[N+](=O)[O-])o1 | -107% (active)
Oc1ccc2ccccc2c1N=Nc1nccs1 | 87.4% (inactive)
Oc1ccccc1-c1cc(-c2ccc(Cl)cc2)n[nH]1 | -126% (active)
CCS(=O)(=O)Nc1ccc(C(=O)NCCSc2ccccc2)cc1 | -92.6% (active)
O=C(CSCc1ccc(Cl)cc1)N1CCCCC1 | -102% (active)
Nc1nnc(SCC(=O)Nc2ccc3nc(SCC(=O)Nc4ccccc4)sc3c2)s1 | -107% (active)
COc1ccc(C(C#N)Nc2ccc(C)cc2)cc1 (stereo not given) | -61.8% (active)
CCn1c(CNc2ccc(OC)cc2)nnc1SCC(=O)c1ccc(OC)cc1 | -63.6% (active)
NC(=O)c1c(NC(=O)c2ccccc2)sc2c1CCCC2 | -148% (active)
COc1ccc(N2CCN(C(=O)c3cccs3)CC2)cc1 | -69.4% (active)
COc1ccc(CC(=O)N/N=C(\C)c2ccccn2)cc1 | 77.7% (inactive)
COc1ccc(-n2cnc3cc(NCc4ccco4)ccc32)cc1 | -126% (active)
Cc1cccc2nc(CNc3ccc(F)cc3)cn12 | -64.9% (active)
Brc1ccccc1C1N=C(c2ccccc2)NO1 (stereo not given) | -157% (active)
Nc1ccccc1/C=N\N=C/c1ccccc1N | -112% (active)
Cc1ccc(N=C2NC(=O)c3cccc([N+](=O)[O-])c32)cc1 | -141% (active)
CN(C(=O)CSc1nncc2ccccc12)C1CCCCC1 | -107% (active)
NS(=O)(=O)c1ccc(NC(=S)NC(=O)c2cccc(Br)c2)cc1 | -61.6% (active)
O=C(/C=C/c1ccc(Cl)cc1)Nc1ccc(Br)cn1 | -62.5% (active)
Nc1nc(-c2sc3nc4c(cc3c2N)CCCC4)nc(N2CCOCC2)n1 | -113% (active)
Cc1nc(NC(=O)c2ccc3c(c2)OCCO3)ccc1Br | -116% (active)
Clc1ccc(-c2cc(-c3ccccn3)on2)c(Cl)c1 | 108% (inactive)
N#Cc1c(NC(=O)C2CCCO2)sc2c1CCCCC2 (stereo not given) | -161% (active)
Cc1ccc(O)c(CNc2nc3ccccc3[nH]2)c1 | -69.9% (active)
Cc1ccc(Nc2nc(-c3ccc(O)cc3O)cs2)nc1 | -189% (active)
O=C(NNC(=S)Nc1ccc(Br)cc1Cl)c1ccco1 | -157% (active)

SMILES | activity score
COC(=O)c1sc(N2CCN(Cc3ccccc3)CC2)nc1N | -67.9% (active)
COc1cccc(OCc2cc(C(=O)N3CCN(C(=O)c4ccco4)CC3)no2)c1 | -121% (active)
O=C(NC(=S)Nc1cccc(-c2ccc(CO)o2)c1)c1cccs1 | -80.9% (active)
Cc1ccc(N)cc1-n1c(C)ccc1C | -77.6% (active)
Cc1cc2oc3ccc(NCCC4CCCN4C)cc3c(=O)c2cc1C (stereo not given) | -102% (active)
COC(=O)Nc1nc2ccc(Sc3ccccc3)cc2[nH]1 | 59.2% (inactive)
CCOc1ccccc1NC(=O)Cn1nnc(C(=O)NCc2cccs2)c1N | 84.9% (inactive)
O=C(Nc1ccon1)c1sc2ccccc2c1Cl | -179% (active)
CC(C)CCC(C)NC(=O)c1ccc2nccnc2c1 (stereo not given) | -75.9% (active)
COc1ccc(NC(=O)/C(Cl)=C(/Cl)S(=O)Cc2ccc(C)cc2)cn1 (stereo not given) | 106% (inactive)
O=[N+]([O-])c1cccc(Nc2c3ccccc3nc3ccccc23)c1 | -124% (active)
CC(Cc1cccs1)NC(=O)c1cccc(Cl)c1 (stereo not given) | -95.5% (active)
Cc1c(Cl)cccc1NC(=O)Nc1ccc(C(=O)N2CCCC2)cc1 | -77.6% (active)
CCS(=O)(=O)c1cc([N+](=O)[O-])c(Sc2ccccc2N)s1 | -91.3% (active)
CC[C@]1(O)C[C@@H]2CN(CCc3c([nH]c4ccccc34)[C@@](C(=O)OC)(c3cc4c(cc3OC)N(C)[C@H]3[C@@](O)(C(=O)OC)[C@H](OC(C)=O)[C@]5(CC)C=CCN6CC[C@]43[C@@H]65)C2)C1 | 77.2% (inactive)
COc1ccc2nc(N3CCN(C(=O)c4ccc([N+](=O)[O-])o4)CC3)sc2c1 | -160% (active)
Cc1ccc(N=C2NC(=O)/C(=C/C=C/c3ccco3)S2)cc1C | -81.5% (active)
O=C(c1cnn(-c2ccc(Cl)cc2)c1)c1ccccc1O | -238% (active)
O=C(Cc1cccs1)NCc1cccc(C(F)(F)F)c1 | -110% (active)
CC(=O)Nc1cccc(-c2csc(Nc3cccc(C)n3)n2)c1 | -234% (active)
Cc1ccc(OCC(=O)Nc2ccc(-c3nc4ncccc4o3)cc2)cc1 | -85.6% (active)
Cc1cc(C(=O)N/N=C/c2ccccc2[N+](=O)[O-])c(C)o1 | -112% (active)
c1ccc(-c2nccc(-c3ccc(-n4cnc5ccccc54)cc3)n2)nc1 | -88% (active)
COc1ccc(-c2nnc(SCc3cccnc3)o2)cc1 | -128% (active)
Cc1cccc(N(CC(=O)Nc2ccc(-c3nc4ccc(C)cc4s3)cc2)S(C)(=O)=O)c1 | -159% (active)
Cc1ccc(C2CC(c3cccc(NS(C)(=O)=O)c3)=NN2S(C)(=O)=O)cc1 (stereo not given) | -70.6% (active)
O=C(NCc1ccco1)c1sc2cccc(F)c2c1Cl | -99.4% (active)

SMILES | activity score
Cc1ccccc1-n1c(C)cc(/C=C2\NC(=O)NC2=O)c1C | -131% (active)
COc1ccccc1CSc1nc2ccccc2[nH]1 | -156% (active)
CCOc1ccc2c(c1)C(c1ccc(C)cc1)=NNC(c1ccc(C)cc1)=N2 | -63.3% (active)
O=C(OCC(=O)c1c[nH]c2ccccc12)c1cccc(O)c1 | -220% (active)
CCC(=O)NC(=Nc1nc2ccccc2s1)NC(=O)CC | -101% (active)
CC(=O)Nc1ccc(/C=N/NC(=O)c2cccs2)cc1 | -159% (active)
O=C(NC1CCCCC1)c1cc(C2CC2)on1 | -78% (active)
COc1cc(/C=C(\C#N)c2nc3c(s2)CC(C)CC3)ccc1O (stereo not given) | -208% (active)
NC(=O)c1sc2nc3c(c(-c4ccccc4)c2c1N)CCC3 | 56.2% (inactive)
O=C(Nc1ccc(Oc2ccccc2)cc1)c1ccco1 | -119% (active)
CC(Sc1nc2cc(Cl)ccc2s1)C(=O)Nc1ccc2c(c1)OCO2 (stereo not given) | -117% (active)
O=C(c1cnn2ccccc12)N1CCc2ccccc21 | -123% (active)
CCCCC(O)(CCCC)C(=O)NN(C(=O)CCl)c1ccccc1 | -67.8% (active)
CC(C)(C)c1ccc(C(=O)NNC(=O)Cc2ccccc2)cc1 | -84.3% (active)
CC(=O)N1CCC(C(=O)Nc2nc(-c3ccccc3)ns2)CC1 | -82.9% (active)
O=C(NC1CCCC1)c1cc(-c2ccccc2)on1 | -324% (active)
O=C(Nc1ccc(Cl)cc1)c1ccsn1 | -143% (active)
NC(=O)c1ccccc1N=Cc1ccc2ccccc2c1 | -211% (active)
COc1ccc2[nH]c(C(=O)Nc3ccccc3Cl)cc2c1 | -132% (active)
CN(C)CCCN(C(=O)c1ccc(S(=O)(=O)N2CCCCCC2)cc1)c1nc2ccc(Br)cc2s1 | 75.3% (inactive)
CCOC(=O)c1sc(-c2cccc([N+](=O)[O-])c2)cc1N | -129% (active)
CCN1/C(=C\c2ccc3ccccc3[n+]2CC)Sc2cc(C)ccc21 | -332% (active)
O=C1c2ccccc2C(=O)c2c1cccc2N1CCN(CCO)CC1 | -64.5% (active)
CCCOc1ccccc1C1CC(=O)Nc2cc3c(cc21)OCO3 (stereo not given) | 111% (inactive)
CCOc1ccc(NC(=O)CCNC(=O)c2ccc(Br)cc2)cc1 | -69.9% (active)
O=C(Cc1cccc2ccccc12)NNC(=O)Nc1ccc(Cl)cc1 | -112% (active)
Cn1c(CCN2CCCCCC2)nc2cc(NC(=O)Nc3ccccc3)ccc21 | -91.9% (active)

SMILES | activity score
COc1cccc(C(=O)Nc2ccc(NC(=O)c3ccco3)cn2)c1 | -135% (active)
Cc1cccc(N=C2NN=C(c3c[nH]c4ccccc34)CS2)c1 | -102% (active)
COc1ccc(-c2noc(-c3cccc(OC)c3OC)n2)cc1OC | -193% (active)
Cc1ccc(-c2csc(-c3c[nH]c4ccccc34)n2)cc1 | -164% (active)
C=CCn1c(C)cc(C2=NNC(=NCC)SC2)c1C | 105% (inactive)
Cc1nn2c3cc(N4CCOCC4)ccc3nc2c2ccccc12 | -149% (active)
CC(C)(C)NC(=O)Cn1nnc(-c2ccccc2Cl)n1 | -117% (active)
Cc1cccn2c(=O)c(C=O)c(Nc3ccc(S(N)(=O)=O)cc3)nc12 | -500% (active)
O=C(NC1CCCCC1)c1ccc(-c2ccc(Cl)cc2)o1 | -150% (active)
CC(=O)c1ccc(NC(=O)CSC(=S)N2CCCC2)cc1 | -76.2% (active)
O=C1c2ccccc2NC(c2ccc(-c3cccc(Cl)c3)o2)N1O (stereo not given) | -145% (active)
Cc1ccc(-c2csc(-c3cc(C)on3)n2)cc1 | -149% (active)
O=C(Nc1ccccc1Cl)c1ccc2nsnc2c1 | -133% (active)
Cn1c(=NC(=O)c2ccco2)sc2cccc(F)c21 | -151% (active)
O=[N+]([O-])c1cc(Br)c(O)c(/C=N/Nc2nc3ccccc3s2)c1 | -87.6% (active)
COc1ccc(-c2nnc(SCC(=O)c3cccs3)o2)c(OC)c1 | -106% (active)
c1csc(-c2nc(-c3ccncc3)no2)c1 | -153% (active)
COc1cccc(C(=O)Nc2ccc(N3CCN(C(=O)c4ccco4)CC3)cc2)c1 | -184% (active)
O=C(N/N=C/c1ccc(OCc2ccccc2)cc1)c1ccc(O)cc1 | -70.7% (active)
CCCOC1CCCN(C(=O)c2cc(COc3cncc(Cl)c3)on2)C1 (stereo not given) | -219% (active)
COC(=O)C1C(=O)c2c([nH]c(C(=O)OCCSC)c2C)CC1C (stereo not given) | -117% (active)
CSc1ccc(/C=N/NC(=O)c2cccc(Cl)c2)cc1 | -142% (active)
O=C1c2ccccc2S(=O)(=O)c2cc(N3CCN(c4ccccn4)CC3)ccc21 | -68.6% (active)
CC(=O)Nc1ccc(C(=O)/C=C/c2ccc[nH]2)cc1 | -142% (active)
